# Assay results from PMC7826789 (International Journal of Molecular Sciences, 2021).
# Experiments:
# Details in all cases: Compound Concentration (nM):1000
# ROCK2 = system: ROCK2
# ROS1 = system: ROS1
# [1] = system: RPS6KA4(Kin.Dom.1-N-terminal)
# [2] = system: RPS6KA4(Kin.Dom.2-C-terminal)
# [3] = system: RPS6KA5(Kin.Dom.1-N-terminal)
# [4] = system: RPS6KA5(Kin.Dom.2-C-terminal)
# [5] = system: T1, RSK1(Kin.Dom.1-N-terminal)
# T1 construct: gene RPS6KA1
# [6] = system: T2, RSK1(Kin.Dom.2-C-terminal)
# T2 construct: gene RPS6KA1
# [7] = system: T3, RSK2(Kin.Dom.1-N-terminal)
# T3 construct: gene RPS6KA3
# [8] = system: T4, RSK2(Kin.Dom.2-C-terminal)
# T4 construct: gene RPS6KA3
# [9] = system: T5, RSK3(Kin.Dom.1-N-terminal)
# T5 construct: gene RPS6KA2
# [10] = system: T6, RSK3(Kin.Dom.2-C-terminal)
# T6 construct: gene RPS6KA2
# [11] = system: T7, RSK4(Kin.Dom.1-N-terminal)
# T7 construct: gene RPS6KA6
# [12] = system: T8, RSK4(Kin.Dom.2-C-terminal)
# T8 construct: gene RPS6KA6
# S6K1 = system: T9, S6K1
# T9 construct: gene RPS6KB1
# SBK1 = system: SBK1
# SGK2 = system: SGK2
# SGK3 = system: SGK3
# SGK = system: T10, SGK
# T10 construct: gene SGK1
# SIK2 = system: SIK2
# 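Further: KINOMEscan scanMAX binding as percent activity remaining versus control; lower means stronger binding.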
Compound,Percent Control (ROCK2) [%],Percent Control (ROS1) [%],Percent Control [1] [%],Percent Control [2] [%],Percent Control [3] [%],Percent Control [4] [%],Percent Control [5] [%],Percent Control [6] [%],Percent Control [7] [%],Percent Control [8] [%],Percent Control [9] [%],Percent Control [10] [%],Percent Control [11] [%],Percent Control [12] [%],Percent Control (S6K1) [%],Percent Control (SBK1) [%],Percent Control (SGK2) [%],Percent Control (SGK3) [%],Percent Control (SGK) [%],Percent Control (SIK2) [%]
NS(=O)(=O)c1ccc(N/N=C2\C(=O)Nc3ccc(Cl)cc32)cc1 [GW280670X],89,79,100,97,100,100,100,100,100,83,100,100,99,100,98,100,100,77,100,100
Cl.O=C(O[C@H]1CN[C@H](C#Cc2cc3ncnc(Nc4ccc5c(cnn5Cc5ccccc5)c4)c3s2)C1)N1CCOCC1 [GSK200398A],84,73,97,88,100,100,96,97,95,93,92,89,80,83,100,100,97,99,99,69
CN1CCN(C(=O)c2ccc(NC(=O)Nc3ccc(N(C)c4ccnc(Nc5ccc(CS(C)(=O)=O)cc5)n4)cc3)cc2)CC1.Cl [GW830263A],1.5,57,82,74,100,87,100,93,57,86,84,89,74,84,37,65,73,79,57,56
COc1cc(C)c(N(C)C(=O)CN(C)C)cc1Nc1nc(Nc2cccc(F)c2C(N)=O)c2cc[nH]c2n1 [GSK2219385],100,84,92,68,100,90,56,96,21,100,79,90,75,82,100,100,92,92,92,100
NS(=O)(=O)c1ccc(N/N=C2\C(=O)Nc3ccc(C(=O)NCCc4c[nH]cn4)cc32)cc1 [GW300660X],40,100,100,80,100,100,100,100,54,100,100,100,45,100,76,100,100,12,26,100
